In the supplement of paper PMC7411640:
Counter-ions that a name gives are not always drawn.

Tested on: MDA-MB-468
Test: phospho-S6 immunofluorescence (DAPI-normalised), per-plate z-score; higher = higher phospho-S6 signal (less pathway suppression)
Conditions: co-treatment: lapatinib 1 uM; 24 h
Method: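 GPCR-targeted compound library (MedChemExpress HY-L006) tested on MDA-MB-468 PTEN-null TNBC cells in 384-well plates at 0.1, 1 or 10 uM, combined with vehicle, GDC0941 450 nM or lapatinib 1 uM, for 24 h. Phospho-S6 (S240/244) immunofluorescence normalised to DAPI and expressed as a per-plate z-score; values are the mean of biological triplicates.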

SMILES | phospho-S6 immunofluorescence (z-score)
CC(C)COc1ccc(CNC(=O)N(Cc2ccc(F)cc2)C2CCN(C)CC2)cc1 [Pimavanserin] (compound 10 µM) | -2.95
CNC(=C[N+](=O)[O-])NCCSCc1ccc(CN(C)C)o1 [Ranitidine (hydrochloride)] (compound 10 µM) | 0.54
Cc1noc(-c2ccc(-c3ccc(CC(=O)O)cc3)cc2)c1NC(=O)OC(C)c1ccccc1Cl (configuration not stated) (compound 10 µM) | 0.28
Cc1ccc(N(CC2=NCCN2)c2cccc(O)c2)cc1 [Phentolamine (mesylate)] (compound 10 µM) | 1.1
O=c1n(CCCN2CCN(c3cccc(Cl)c3)CC2)nc2ccccn12 [Trazodone (hydrochloride)] (compound 10 µM) | 0.08
CCCCc1nc(Cl)c(CO)n1Cc1ccc(-c2ccccc2-c2nnn[nH]2)cc1 [Losartan (potassium)] (compound 10 µM) | 0.83
O=c1ccccn1CC1(O)CCN(Cc2ccccc2)CC1 (compound 10 µM) | -0.19
Cc1cc2c(cc1CC(=O)c1sccc1S(=O)(=O)Nc1onc(C)c1Cl)OCO2 [Sitaxsentan (sodium)] (compound 10 µM) | 0.35
CNCC(O)c1ccc(O)c(O)c1 [L-Epinephrine] (compound 10 µM) | 2.36
CCCc1c2oc(C(=O)O)cc(=O)c2cc2c(=O)cc(C(=O)O)n(CC)c12 [Nedocromil] (compound 10 µM) | -0.48
COc1cc(C(=O)NS(=O)(=O)c2ccccc2C)ccc1Cc1cn(C)c2ccc(NC(=O)OC3CCCC3)cc12 [Zafirlukast] (compound 10 µM) | -0.41
CCCCCNC(=N)N/N=C/c1c[nH]c2ccc(OC)cc12 [Tegaserod (maleate)] (compound 10 µM) | -12.1
Cc1cc2c(cc1Cl)N(C(=O)Nc1ccc(Oc3cccnc3C)nc1)CC2 (compound 10 µM) | -5.09
Cc1ccc(-c2n[nH]c3c2C(c2cccc(O)c2)N(c2ccc(C(=O)O)cc2)C3=O)cc1 (configuration not stated) (compound 10 µM) | 0.5
CC1(C)O[C@@H]2C[C@H]3[C@@H]4C[C@H](F)C5=CC(=O)C=C[C@]5(C)[C@@]4(F)[C@@H](O)C[C@]3(C)[C@]2(C(=O)CO)O1 [Fluocinolone (Acetonide)] (compound 10 µM) | 0.83
CCCCCCCCOc1ccccc1C(=O)Nc1ccc(C(=O)OCC[N+](C)(CC)CC)cc1 [Otilonium (bromide)] (compound 10 µM) | 2.8
C[C@H]1C[C@H]2[C@@H]3CCC4=CC(=O)C=C[C@]4(C)[C@H]3C(=O)C[C@]2(C)[C@@]1(O)C(=O)CO [Meprednisone] (compound 10 µM) | -0.5
COc1nc(C)nc(Cl)c1NC1=NCCN1 [Moxonidine] (compound 10 µM) | 0.68
Cc1ccc(NC(=S)NNc2c([N+](=O)[O-])cc(C(F)(F)F)cc2[N+](=O)[O-])cc1Cl (compound 10 µM) | -0.44
CC(C)Cc1ccc([C@@H](C)C(=O)NS(C)(=O)=O)cc1 [Reparixin (L-lysine salt)] (compound 10 µM) | -1.46
O=C(NCCCN1CCC2(CC1)OCc1ccccc12)[C@H]1CCCN1Cc1ccccc1 (compound 10 µM) | -1.57
COc1cc2c(cc1OC)CN(C(=O)[C@@H](NCc1ccncc1)C(C)(C)C)CC2 (compound 10 µM) | 0.87
C[C@@H]1C[C@H]2[C@@H]3CCC4=CC(=O)C=C[C@]4(C)[C@@]3(Cl)[C@@H](O)C[C@]2(C)[C@@]1(OC(=O)c1ccco1)C(=O)CCl [Mometasone furoate] (compound 10 µM) | 0.3
CN(C)CCC(c1ccc(Br)cc1)c1ccccn1 (configuration not stated) [Brompheniramine (maleate)] (compound 10 µM) | -0.17
Cc1nc2c([nH]1)-c1ccccc1N(C(=O)c1ccc(NC(=O)c3ccccc3-c3ccccc3)cc1)CC2 [Conivaptan (hydrochloride)] (compound 10 µM) | 0.52
CC(C)=CCC[C@](C)(O)[C@H]1CC[C@]2(C)[C@@H]1[C@H](O)C[C@@H]1[C@@]3(C)CC[C@H](O)C(C)(C)[C@@H]3[C@@H](O)C[C@]12C [(20S)-Protopanaxatriol] (compound 10 µM) | -2.12
O=C(CN1C(=O)C2(CCCC2)NC[C@H]1c1cc(F)cc(F)c1)Nc1ccc2c(c1)C[C@@]1(C2)C(=O)Nc2ncccc21 [MK-3207 (Hydrochloride)] (compound 10 µM) | -0.06
